Experimental findings from paper PMC4336329 (PLoS ONE, 2015) are described below.

The campaign covered roughly 310,000 compounds. About 2,200 (0.71%) showed an effect of 50% or more. Effects have a minus sign here. The list comes from a sample in which strong results are over-represented; it also holds similar structures and randomly drawn compounds.

Sequence of human ether-à-go-go-related gene (hERG) potassium channel (Q12809 whole entry, looked up): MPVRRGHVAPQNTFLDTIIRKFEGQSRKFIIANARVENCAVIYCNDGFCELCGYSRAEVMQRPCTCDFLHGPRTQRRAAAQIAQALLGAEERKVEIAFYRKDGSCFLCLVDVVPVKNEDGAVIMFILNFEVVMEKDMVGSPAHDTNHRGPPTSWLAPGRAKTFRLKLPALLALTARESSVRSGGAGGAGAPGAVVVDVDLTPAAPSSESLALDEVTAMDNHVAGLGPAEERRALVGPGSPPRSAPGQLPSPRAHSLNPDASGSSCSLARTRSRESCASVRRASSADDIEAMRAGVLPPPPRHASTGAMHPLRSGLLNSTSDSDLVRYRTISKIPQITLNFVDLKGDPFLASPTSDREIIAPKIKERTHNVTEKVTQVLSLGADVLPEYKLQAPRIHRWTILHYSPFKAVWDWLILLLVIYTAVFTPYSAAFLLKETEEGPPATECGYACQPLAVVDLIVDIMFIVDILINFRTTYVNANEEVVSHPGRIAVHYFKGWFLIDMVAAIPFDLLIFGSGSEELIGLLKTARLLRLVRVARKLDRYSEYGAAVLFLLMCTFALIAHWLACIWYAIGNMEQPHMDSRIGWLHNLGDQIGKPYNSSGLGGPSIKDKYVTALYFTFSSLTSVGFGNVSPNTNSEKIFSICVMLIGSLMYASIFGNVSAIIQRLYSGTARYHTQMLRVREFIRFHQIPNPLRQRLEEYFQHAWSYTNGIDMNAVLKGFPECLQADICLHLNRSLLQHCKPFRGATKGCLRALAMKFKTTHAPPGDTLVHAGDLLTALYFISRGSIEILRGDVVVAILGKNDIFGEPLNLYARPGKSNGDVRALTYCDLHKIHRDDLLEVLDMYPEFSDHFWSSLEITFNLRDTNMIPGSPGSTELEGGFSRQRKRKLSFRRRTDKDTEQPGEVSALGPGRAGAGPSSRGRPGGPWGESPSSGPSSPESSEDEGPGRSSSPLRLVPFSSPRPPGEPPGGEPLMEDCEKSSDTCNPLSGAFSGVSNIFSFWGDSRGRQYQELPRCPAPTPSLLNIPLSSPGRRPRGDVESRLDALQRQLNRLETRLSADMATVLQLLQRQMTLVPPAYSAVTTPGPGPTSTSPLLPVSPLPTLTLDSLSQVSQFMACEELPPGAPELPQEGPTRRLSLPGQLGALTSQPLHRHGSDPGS

This test has as its target human ether-à-go-go-related gene (hERG) potassium channel (human, UniProt Q12809). Description: primary screen, population patch clamp on CHO cells stably expressing hERG; higher = less effect of the substance.
For the compound `CCOc1ccc(NC(C)=O)cc1[N+](=O)[O-]`, the “hERG current change (%, negative = inhibition) at 1uM” value was 5.43%. Take `CCOc1ccc(C(O)Cn2c(=N)n(CCN3CCCCC3)c3ccccc32)cc1.Cl` (stereo not drawn): the “hERG current change (%, negative = inhibition) at 1uM” value is -56%. Under `COC(=O)c1c(C)[nH]c(C(=O)C(C)OC(=O)C2CC2)c1C` (stereo not drawn) stands 10%; under `N/C(=N\OC(=O)CCC1CCCC1)c1cccc([N+](=O)[O-])c1`, -53.8%.

On to `O=C(N/N=C1\CCCc2ccccc21)c1cccc(Br)c1`, for which the “hERG current change (%, negative = inhibition) at 1uM” value is 9.96%. For `O=C(NCCS(=O)(=O)N1CCN(c2ccccc2F)CC1)C1CC(=O)N(c2ccc(F)cc2)C1` (stereo not drawn) the value was 5.78%; for `CC(C(=O)Oc1ccc2c(c1)OCO2)N1C(=O)c2ccccc2C1=O` (stereo not drawn), -1.93%; for `Cc1ccn2c(=O)nc(SCC(=O)N3CCCCCC3)nc2c1`, 19.6%. As to `COc1ccc(N2CCN(CCCNC(=O)c3cc4sccc4n3C)CC2)cc1`, the “hERG current change (%, negative = inhibition) at 1uM” value is recorded as -77.7%. For `COc1ccc(NC(=O)CN2CCN(c3ccc(F)cc3)CC2)cc1` the value was 7.86%; for `O=S(=O)(c1ccccc1)N(CC(O)COc1ccccc1)c1ccccc1` (stereo not drawn), 7.47%. In the case of `Oc1ccc(-c2[nH]ncc2-c2ccc(Br)cc2)c(O)c1`, the “hERG current change (%, negative = inhibition) at 1uM” value was 6.73%. Under `CN1CCN(CC(O)COc2ccc(Cl)cc2)CC1.Cl` (stereo not drawn) stands -5.93%; under `COc1ccc(CCN2CCCC(CN(C)C(=O)c3ccoc3C)C2)cc1` (stereo not drawn), 18.4%. Turning to `O=C(CN1CCN(C/C=C/c2ccccc2)CC1)Nc1ccccc1C(=O)NC1CC1`, the “hERG current change (%, negative = inhibition) at 1uM” value is listed as -88.8%. Turning to `COC(=O)c1cc2occc2n1CC(=O)Nc1ccc(OC)c(OC)c1OC`, the “hERG current change (%, negative = inhibition) at 1uM” value is reported as 11.1%.

For `Cc1nc2c(ccc3nc(NC(=O)c4ccc(S(=O)(=O)N(C)C)cc4)sc32)s1`, the “hERG current change (%, negative = inhibition) at 1uM” value is 16.4%. Turning to `COc1ccccc1N1CCN(c2ccnc3cc(Cl)ccc23)CC1`, the “hERG current change (%, negative = inhibition) at 1uM” value was determined as 7.78%. With `CCN(CC)C(=O)C1CCN(S(=O)(=O)c2ccc3oc4ccccc4c3c2)CC1`, the “hERG current change (%, negative = inhibition) at 1uM” value worked out at 16.7%. On to `C=CCN(CC=C)C(=O)C1CCN(S(=O)(=O)c2ccc(-n3cnnn3)cc2)CC1`, for which the “hERG current change (%, negative = inhibition) at 1uM” value is -13.1%. For `O=C(NN=C1C2CC3CC(C2)CC1C3)c1ccncc1` the value was -0.112%; for `COc1ccc(C(=O)/C=C/c2cn(CN3CCN(C)CC3)c3ccccc23)cc1`, -3.29%. Under `Cl.OC(COc1ccccc1)CN1C2=NCCCN2c2ccccc21` (stereo not drawn) stands -54.6%. Regarding `O=C(/C=C/c1ccccc1)N1CCN(C(=O)c2ccco2)CC1`, the “hERG current change (%, negative = inhibition) at 1uM” value came to -13.1%.

As to `COc1ccc(C2C=C(Nc3ccccc3)C(=O)N2c2ccccc2)cc1OC` (stereo not drawn), the “hERG current change (%, negative = inhibition) at 1uM” value is listed as 20.1%.

Turning to `COc1ccc(N(CC(=O)O)S(=O)(=O)c2cccnc2)cc1`, the “hERG current change (%, negative = inhibition) at 1uM” value came to 14.2%.

As for `CCOC(=O)N1CCN(C(=O)/C(=C/c2ccc(Br)cc2)NC(=O)c2ccc(OC)cc2)CC1`, the “hERG current change (%, negative = inhibition) at 1uM” value is -81.5%. Consider `O=C(O)CSc1nnc(SCc2cccc3ccccc23)s1`, for which the “hERG current change (%, negative = inhibition) at 1uM” value is reported as 6.81%. As for `CSc1ccc(CN2CCC(Oc3ccc(C(=O)N4CCCC4)cc3)CC2)cc1`, the “hERG current change (%, negative = inhibition) at 1uM” value was -56.4%.

Turning to `O=S(=O)(NCCc1ccncc1)c1cc(Br)ccc1F`, the “hERG current change (%, negative = inhibition) at 1uM” value is reported as 2.96%.

Turning to `CC(C(=O)N1CCN(c2ccccc2)CC1)N1C(=O)C2CC=CCC2C1=O` (stereo not drawn), the “hERG current change (%, negative = inhibition) at 1uM” value was 10.3%. For `Cc1ccc(CN2CCN(Cc3nc4ccccc4nc3C)CC2CCO)cc1` (stereo not drawn) the value was -65.3%; for `Cc1nc2ncnn2c(C)c1CCC(=O)N1CCc2ccccc2C1`, -19.5%; for `CC12CCC(=O)N1C(C(=O)OCC(=O)Nc1cccc(S(=O)(=O)N3CCCCCC3)c1)CS2` (stereo not drawn), -51.9%.

Regarding `CN1CCN(c2nc(-c3ccncc3)nc3ccccc23)CC1`, the “hERG current change (%, negative = inhibition) at 1uM” value is -64.9%. For `COC(=O)c1[nH]c2ccc(C)cc2c1NC(=O)CCN1CCN(Cc2ccc3c(c2)OCO3)CC1` the value was -33%. Take `Cc1c(Cl)cccc1-c1ccc(C(=O)N2CCN(c3ccc([N+](=O)[O-])cc3)CC2)o1`: the “hERG current change (%, negative = inhibition) at 1uM” value is -1.98%. For `Cc1cc(Cl)c2oc(C(=O)N3CCN(C(=O)c4ccco4)CC3)c(C)c2c1` the value was 7.14%; for `Cc1ccc(C(=O)NC2CCCN(c3ccc(C(F)(F)F)cn3)C2)cn1` (stereo not drawn), 2.48%; for `Cc1ccc(S(=O)(=O)N(CC(=O)NCc2cccnc2)C2CCCCC2)cc1`, -30.3%. For `Cc1ccc(S(=O)(=O)N2CCCC(C(=O)NNCC(=O)Nc3cc(F)ccc3F)C2)cc1` (stereo not drawn) the value was -0.56%; for `CCN(CC(=O)Nc1c(F)cccc1F)C(=O)/C=C/c1ccc2c(c1)OCO2`, 3.1%. For `Cc1c(C(=O)O)c(-c2ccccc2)nn1-c1ccccc1` the value was 10.8%. Turning to `COc1ccc(CCn2c(=N)c(C(=O)NCC3CCCO3)cc3c(=O)n4ccccc4nc32)cc1OC` (stereo not drawn), the “hERG current change (%, negative = inhibition) at 1uM” value is listed as -79.9%. As to `COC(=O)c1ccccc1Nc1ccnc(Cl)n1`, the “hERG current change (%, negative = inhibition) at 1uM” value is -6.9%.

Consider `CCOc1ccccc1CN1CCCC(C(=O)c2cc(F)ccc2F)C1` (stereo not drawn), for which the “hERG current change (%, negative = inhibition) at 1uM” value stood at -16.6%.

As for `O=C(Nc1ccc2c(c1)OCO2)C1CCN(C(=O)c2ccc([N+](=O)[O-])cc2)CC1`, the “hERG current change (%, negative = inhibition) at 1uM” value was -74.6%.

Take `CCOC(=O)c1cnc2ccc(C(=O)OC)cc2c1NCCc1ccc(OC)c(OC)c1`: the “hERG current change (%, negative = inhibition) at 1uM” value is on record as 0.861%.

For the compound `Cc1cc(C(=O)NC2CCCc3c2cnn3-c2ccc(C(C)(C)C)cc2)nn1C` (stereo not drawn), the “hERG current change (%, negative = inhibition) at 1uM” value is on record as 16.5%. In the case of `CCC(=O)N1CCN(c2nc(-c3ccc(Cl)cc3)cs2)CC1`, the “hERG current change (%, negative = inhibition) at 1uM” value is 9.84%. Under `CCOCCCn1c(=N)c(C(N)=S)cc2c(=O)n3cccc(C)c3nc21` stands -85.5%; under `CCc1cccc(C)c1NC(=O)CC1Oc2ccc(C)cc2NC1=O` (stereo not drawn), 11.9%. Take `COc1ccc(C(=O)NC(=S)Nc2ccc(S(=O)(=O)Nc3cc(OC)nc(OC)n3)cc2)cc1`: the “hERG current change (%, negative = inhibition) at 1uM” value was determined as 13.7%. With `CCOC(=O)c1sc(NC(=O)c2ccc(OC)cc2)nc1C`, the “hERG current change (%, negative = inhibition) at 1uM” value is 15.9%.

With `CCCN1CCN(C(=O)c2oc3c(Cl)cccc3c2C)CC1`, the “hERG current change (%, negative = inhibition) at 1uM” value is given as -0.0965%. With `COC/C=C/C1=CC2=CC(=O)C(C)(OC(=O)c3cnc4ccccc4n3)C(=O)C2=CN1C1CC1` (stereo not drawn), the “hERG current change (%, negative = inhibition) at 1uM” value is recorded as 9.57%. For `Cc1nc2sc(C(c3cccs3)N3CCN(Cc4ccccc4)CC3)c(O)n2n1` (stereo not drawn) the value was -50.1%; for `COc1ccc(C(=O)C2CCCN(Cc3cnc(N4CCOCC4)s3)C2)cc1F` (stereo not drawn), -17.9%; for `Cc1nnc(NC(=O)c2c(F)c(F)c(F)c(F)c2F)s1`, 15.5%.

For `CCC(C)n1c(=N)c(C#N)cc2c(=O)n3cccc(C)c3nc21` (stereo not drawn), the “hERG current change (%, negative = inhibition) at 1uM” value was found to be -16.6%. Under `COc1ccc(C(=O)C2CCCN(C3Cc4ccccc4C3)C2)cc1OC` (stereo not drawn) stands -33.2%; under `CCCCn1c(N)c(N(CCC(C)C)C(=O)c2ccc(C)c(S(=O)(=O)N3CCOCC3)c2)c(=O)[nH]c1=O`, 5.89%; under `CCN(CC)CC(=O)N1CCCC(C(=O)c2ccccc2OC)C1` (stereo not drawn), 6.77%.

On to `CCC(CC)NCCOC(=O)c1ccc([N+](=O)[O-])cc1`, for which the “hERG current change (%, negative = inhibition) at 1uM” value came out at -3.41%. As for `CCOC(=O)c1cc(-c2ccccc2)sc1NC(=O)CSc1nnc(N)s1`, the “hERG current change (%, negative = inhibition) at 1uM” value came out at 2.01%. Under `COc1ccc(CCNC(=O)C(=O)Nc2ccc3c(c2)OCCO3)cc1OC` stands 14.4%; under `CCOC(=O)C1(Cc2cccc(OC)c2)CCN(Cc2ccccc2)CC1`, -7.08%.

Turning to `COc1ccc(OC)c(-n2c(CNC3CCN(Cc4ccccc4)CC3)nc3ccccc3c2=O)c1`, the “hERG current change (%, negative = inhibition) at 1uM” value is reported as -69.9%. As for `CCc1cccc2c(C=C(C#N)C#N)cn(CC(=O)N3CCCC3)c12`, the “hERG current change (%, negative = inhibition) at 1uM” value was found to be 2.04%. Under `O=C(Nc1ccccc1N1CCN(C(=O)c2ccc(Cl)cc2)CC1)c1ccc(Br)cc1` stands -4.26%. Regarding `CC[N+](C)(C)CCN(Cc1ccc(Cl)cc1)c1ccccn1.[Br-]`, the “hERG current change (%, negative = inhibition) at 1uM” value is -33.2%. Under `c1ccc(CN2CCN(Cc3c[nH]c4ccccc34)CC2)cc1` stands 15.3%; under `CSc1ccc(/C=N/NC(=O)CN2CCN(Cc3ccccc3)CC2)cc1`, -60%; under `O=C(CN1C(=O)NC2(CCCCC2)C1=O)NCCC1=CCCCC1`, 14.5%.

For the compound `O=C(OCc1ccc2c(c1)OCO2)c1ccc(S(=O)(=O)N2CCCC2)cc1`, the “hERG current change (%, negative = inhibition) at 1uM” value is 3.44%. `C[n+]1c2n(c3ccccc31)N=C(c1ccccc1)CS2.[Br-]`: the “hERG current change (%, negative = inhibition) at 1uM” value is on record as -17.3%. In the case of `COc1ccc(CN2CCC(CO)(Cc3ccccc3)CC2)cc1Cn1cccn1`, the “hERG current change (%, negative = inhibition) at 1uM” value was -55.9%. `Cc1ccc(OCC(=O)Nc2cc(-c3nn4c(C)nnc4s3)ccc2C)cc1`: the “hERG current change (%, negative = inhibition) at 1uM” value is on record as -2.75%.

Regarding `CCN(Cc1ccccc1)C(=O)C1CCN(C/C(C)=C/c2ccccc2)CC1.O=C(O)C(=O)O`, the “hERG current change (%, negative = inhibition) at 1uM” value turned out to be -31%. Under `c1ccc(-c2noc(-c3ccc4c(c3)OCO4)n2)nc1` stands 14.3%; under `COc1ccc(N2CCN(c3ncnc4c3cnn4-c3ccc(C)cc3C)CC2)cc1`, 13.6%. For `COc1ccc(N2CCN(C(=O)c3ccc(Br)cc3)CC2)c([N+](=O)[O-])c1` the value was -30.1%; for `C=CCc1cccc2cc(C(=O)Nc3ccc(F)cc3)c(=O)oc12`, 6.28%. `CC(=O)Nc1ccc(OCC(O)CN2C(C)CCCC2C)cc1.Cl` (stereo not drawn): the “hERG current change (%, negative = inhibition) at 1uM” value was 15.2%. Under `CCOC(=O)N1CCC(N2CCCC(C(=O)c3cccc(OC)c3)C2)CC1` (stereo not drawn) stands -13.2%. For `COc1ccc(CN2CCCC(C(=O)c3ccc(Cl)cc3)C2)c(O)c1` (stereo not drawn) the value was -21.3%; for `Cc1nc(NC(=O)CC(C)C)sc1-c1csc(Nc2ccc(Cl)cc2)n1`, 12.5%.
